In PubChem BioAssay AID624405 (Broad Institute, 2012):
In all, about 1,900 compounds went through this assay and about 250 (13%) were called active. Not shown: some 4% with an inconclusive outcome.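 Rule for the calls: active = fitted curve reaches 40% rescue activity at or below the top valid dose, in every test run; inconclusive = test runs disagree, some active and some inactive; inactive = every run misses the threshold or moves the wrong way.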 Only a sample is shown. Measured potencies and affinities stand elsewhere.

Experiment: rescue of simvastatin-induced ATP loss – cell-based, C2C12 myotubes, ATP luminescence, cherry pick, dose response (AID 624405);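 note: myotubes are challenged with simvastatin at 10 µM to lower ATP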
Conditions: 48 h, scaled: DMSO wells 0, geranylgeraniol wells 100; series mostly up to 19.5 µM

Row | SMILES | outcome
1 | Cc1ccc(C(=O)N2CCSCC2)cc1 | inactive
2 | CSCCC(NC(N)=O)C(=O)NCC1CCCCC1 (stereo not drawn) | inactive
3 | Cc1ccc(N2CCN(/N=C/c3sccc3C)CC2)cc1 | inactive
4 | Cc1noc(C)c1S(=O)(=O)Nc1ccc2c(c1)C(=O)N([C@H](C)CO)C[C@H](C)[C@H](CN(C)S(=O)(=O)c1cccs1)OCCCC[C@H](C)O2 | inactive
5 | C[C@@H]1CN([C@H](C)CO)C(=O)Cc2cc(NC(=O)Nc3cccc4ccccc34)ccc2O[C@H]1CN(C)Cc1ccc(Cl)c(Cl)c1 | inactive
6 | C[C@@H]1CN([C@@H](C)CO)C(=O)Cc2cc(NC(=O)Nc3cccc4ccccc34)ccc2O[C@H]1CN(C)Cc1ccc2c(c1)OCO2 | inactive
7 | O=C(C[C@H]1CC[C@@H](NC(=O)c2ccc3c(c2)OCO3)[C@H](CO)O1)NCc1ccc(Oc2ccccc2)cc1 | inactive
8 | COC(=O)c1c(C(=O)OC)c2cc(C)ccn2c1Cl | inactive
9 | C[C@@H]1CN([C@@H](C)CO)C(=O)Cc2cc(NS(=O)(=O)c3ccc(F)cc3)ccc2O[C@H]1CN(C)Cc1ccc(Oc2ccccc2)cc1 | inactive
10 | C[C@@H]1CN([C@@H](C)CO)C(=O)c2cccc(NS(=O)(=O)c3cccs3)c2O[C@@H]1CN(C)S(=O)(=O)c1ccc(Cl)cc1 | inactive
11 | COc1cccc(-c2cnc3c(c2)C(=O)N([C@H](C)CO)C[C@H](C)[C@H](CN(C)S(=O)(=O)c2cccs2)O3)c1 | inactive
12 | COc1ccc(C2CC(=O)c3cnc(N)nc3C2)c(OC)c1 (stereo not drawn) | inactive
13 | COc1ccc2c(c1OC)C(=O)N(c1ccccn1)C2 | inactive
14 | CCOc1ccc(OCCOCCOc2c(Cl)cccc2Cl)cc1 | inactive
15 | COC(=O)c1cn(CC(=O)N2C(C)CCCC2C)c2ccccc12 (stereo not drawn) | inactive
16 | COc1ccc(S(=O)(=O)Nc2ccc3c(c2)C(=O)N([C@@H](C)CO)C[C@@H](C)[C@H](CN(C)S(=O)(=O)c2ccc(F)cc2)OCCCC[C@H](C)O3)cc1 | inactive
17 | CCS(=O)(=O)N1CCCC(C(=O)NCCc2ccc(OC)c(OC)c2)C1 (stereo not drawn) | inactive
18 | O=C(Nc1cccc(Cl)c1)C1CCCN(S(=O)(=O)c2ccc(F)cc2)C1 (stereo not drawn) | inactive
19 | Cc1ccc(S(=O)(=O)Nc2ccc3c(c2)C(=O)N([C@@H](C)CO)C[C@@H](C)[C@H](CN(C)S(=O)(=O)c2cccs2)O3)cc1 | inactive
20 | CCOc1ccc(CNn2nnnc2N)cc1 | inactive
21 | C=CCN(c1ccccc1OC)S(=O)(=O)c1cccc(C(=O)OC2CCOC2=O)c1 (stereo not drawn) | inactive
22 | CCCNC(=O)N(C)C[C@@H]1Oc2cc(C3=CCCCC3)ccc2S(=O)(=O)N([C@H](C)CO)C[C@@H]1C | inactive
23 | Cc1ccc(NC(=O)c2ccccc2N(C)S(C)(=O)=O)cc1C | inactive
24 | CSc1ccccc1NC(=O)c1ccccc1N(Cc1ccccc1)S(C)(=O)=O | inactive
25 | C[C@@H]1CCCCO[C@@H](CN(C)C(=O)c2ccccc2)[C@H](C)CN([C@@H](C)CO)C(=O)c2cc(NS(=O)(=O)c3cccs3)ccc2O1 | inactive
26 | CCOC(=O)c1sc(NC(=O)c2c(C)nn(Cc3ccccc3)c2C)cc1C | inactive

Row | SMILES | outcome
27 | COc1ccc(CN2[C@@H](CO)[C@@H]3c4ccccc4NC[C@@H]32)cc1 | inactive
28 | COc1ccc(CN2[C@H](CO)[C@@H]3c4ccccc4NC[C@@H]32)cc1 | inactive
29 | O=C(Nc1ccccc1Cl)N1C[C@@H]2[C@H](c3ccccc31)[C@@H](CO)N2Cc1ccccc1 | inactive
30 | Cc1ccc(S(=O)(=O)Nc2ccc3c(c2)CC(=O)N([C@H](C)CO)C[C@H](C)[C@@H](CN(C)Cc2ccc(C(F)(F)F)cc2)O3)cc1 | inactive
31 | O=C(NCc1ccco1)c1ccccc1NS(=O)(=O)c1ccc2c(c1)OCCO2 | inactive
32 | FC(F)(F)c1nc2nncn2c2c1CCCCC2 | inactive
33 | CCc1ccc(N2CC(C(=O)NC3=NCCS3)CC2=O)cc1 (stereo not drawn) | inactive
34 | Cc1ccc(N(CN2CCCC2=O)C(=O)c2ccc(C)c(C)c2)cc1 | inactive
35 | CC(C)N1C(=O)CCC1C(=O)N1CCC(Cc2ccccc2)CC1 (stereo not drawn) | inactive
36 | CC(C)CC(NC(=O)C1CCC(C)CC1)C(=O)Nc1cccnc1 (stereo not drawn) | inactive
37 | COc1ccc(S(=O)(=O)Nc2ccc3c(c2)CC(=O)N([C@H](C)CO)C[C@@H](C)[C@@H](CN(C)Cc2ccc(Cl)c(Cl)c2)O3)cc1 | inactive
38 | CC(C)NC(=O)Nc1ccc2c(c1)C(=O)N([C@H](C)CO)C[C@@H](C)[C@H](CN(C)C(=O)C1CCCCC1)OCCCC[C@@H](C)O2 | inactive
39 | C[C@H]1CN([C@@H](C)CO)C(=O)Cc2cc(NS(=O)(=O)c3cn(C)cn3)ccc2O[C@@H]1CN(C)Cc1ccc(Cl)c(Cl)c1 | inactive
40 | C[C@@H]1CN([C@@H](C)CO)C(=O)Cc2cc(NS(=O)(=O)c3cn(C)cn3)ccc2O[C@@H]1CN(C)Cc1ccc(Cl)c(Cl)c1 | inactive
41 | C[C@@H]1CN([C@@H](C)CO)C(=O)Cc2cc(NS(=O)(=O)c3cn(C)cn3)ccc2O[C@H]1CN(C)Cc1ccc(Cl)c(Cl)c1 | inactive
42 | C[C@@H]1CN([C@H](C)CO)C(=O)Cc2cc(NS(=O)(=O)c3cn(C)cn3)ccc2O[C@H]1CN(C)Cc1ccc(Cl)c(Cl)c1 | inactive
43 | COc1ccc(CCNC2CCN(C)CC2)cc1OC | inactive
44 | Cc1[nH]c2ccccc2c(=O)c1SC(F)(F)C(F)C(F)(F)F (stereo not drawn) | inactive
45 | Cc1ccc(CC2CC(=O)N(CCc3ccc4c(c3)OCO4)C2=O)cc1 (stereo not drawn) | inactive
46 | COc1ccc(NC(=O)N(C)C[C@H]2Oc3ccc(NC(=O)Cn4cnnn4)cc3C(=O)N([C@H](C)CO)C[C@H]2C)cc1 | inactive
47 | C[C@@H]1CN([C@H](C)CO)C(=O)Cc2cc(NC(=O)Cc3cn(C)c4ccccc34)ccc2O[C@H]1CN(C)Cc1ccc(C(F)(F)F)cc1 | inactive
48 | COc1cc2c3c(c1)C1(C(=O)N3C(C)(C)C=C2C)C(C#N)=C(N)Oc2cc(C)oc(=O)c21 (stereo not drawn) | inactive
49 | COc1ccc(CCN2C(=O)C3C(C2=O)C2C=CC3C23CC3)cc1OC (stereo not drawn) | inactive
50 | C[C@@H]1CCCCO[C@@H](CN(C)Cc2ccc(Cl)c(Cl)c2)[C@@H](C)CN([C@H](C)CO)C(=O)c2cc(NC(=O)Cc3ccccc3)ccc2O1 | inactive
51 | Cc1ccc(CSCC(=O)Nc2ccc3c(c2)OCO3)cc1 | inactive
52 | COc1ccc(-n2c(SCC(=O)Nc3ccc4c(c3)OCO4)nc3ccccc3c2=O)cc1 | inactive

Row | SMILES | outcome
53 | C[C@@H]1CN([C@H](C)CO)C(=O)c2cccc(NC(=O)Nc3ccc(F)cc3)c2O[C@H]1CN(C)Cc1ccccc1 | inactive
54 | Cc1ccc(C(C(=O)NC2CCCC2)N(Cc2cccs2)C(=O)CNC(=O)c2cccs2)o1 (stereo not drawn) | inactive
55 | O=C(NC1CCCC1)C(c1ccsc1)N(Cc1ccco1)C(=O)Cc1cccs1 (stereo not drawn) | inactive
56 | Cc1ccc(S(=O)(=O)N(C)C[C@@H]2Oc3ncc(C#Cc4cccc(F)c4)cc3C(=O)N([C@H](C)CO)C[C@@H]2C)cc1 | inactive
57 | C[C@@H]1CCCCO[C@@H](CN(C)C(=O)Nc2cccc3ccccc23)[C@@H](C)CN([C@H](C)CO)C(=O)c2cc(NS(=O)(=O)c3ccc(Cl)cc3)ccc2O1 | inactive
58 | C[C@H]1CN([C@@H](C)CO)C(=O)c2cc(C#Cc3cccc(F)c3)cnc2O[C@@H]1CN(C)C(=O)C1CCCCC1 | inactive
59 | C[C@H](CO)N1C[C@H](C)[C@@H](CN(C)CC2CCCC2)Oc2ncc(C#Cc3ccncc3)cc2C1=O | inactive
60 | COc1cccc(-c2cnc3c(c2)C(=O)N([C@H](C)CO)C[C@H](C)[C@H](CN(C)Cc2ccccc2)O3)c1 | inactive
61 | C[C@H](CO)N1C[C@H](C)[C@H](CN(C)C(=O)Nc2cccc3ccccc23)Oc2ncc(C#Cc3ccc(C(F)(F)F)cc3)cc2C1=O | inactive
62 | COc1ccc(C#Cc2cnc3c(c2)C(=O)N([C@H](C)CO)C[C@H](C)[C@H](CN(C)Cc2cccc(C(F)(F)F)c2)O3)cc1OC | inactive
63 | C[C@H](CO)N1C[C@H](C)[C@H](CN(C)C(=O)Nc2ccc3c(c2)OCO3)Oc2ncc(C#Cc3ccc(F)cc3)cc2C1=O | inactive
64 | CC(C)CC#Cc1cnc2c(c1)C(=O)N([C@@H](C)CO)C[C@@H](C)[C@H](CN(C)C(=O)Cc1ccccc1)O2 | inactive
65 | CC(C)CC#Cc1cnc2c(c1)C(=O)N([C@H](C)CO)C[C@@H](C)[C@H](CN(C)C(=O)Cc1ccccc1)O2 | inactive
66 | Cc1cc2c(cc1C)/C(=C\C(N)=O)NC(C)(C)C2 | inactive
67 | COc1cc(C(N)=O)ccc1OCc1ccccc1 | inactive
68 | CCN(CC)C(=O)CSc1nnc([C@H](CCSC)NC(=O)OC(C)(C)C)o1 | inactive
69 | O=C(NCc1ccccc1)Oc1cccc(Cl)c1 | inactive
70 | Cc1cc(NC(=O)c2ccc(Cl)c(S(=O)(=O)N3CCOCC3)c2)no1 | inactive
71 | C[C@H]1CN([C@@H](C)CO)C(=O)c2cc(NS(=O)(=O)c3ccc(F)cc3)ccc2O[C@H]1CN(C)Cc1ccc(-c2ccccc2)cc1 | inactive
72 | CN1C[C@@H]2[C@H](c3ccccc31)[C@@H](CO)N2Cc1ccccc1 | inactive
73 | C[C@@H]1CN([C@@H](C)CO)C(=O)c2cc(NC(=O)c3ccccc3)ccc2O[C@@H](C)CCCCO[C@H]1CN(C)C(=O)CCCN(C)C | inactive
74 | C[C@H]1CCCCO[C@H](CN(C)C(=O)Nc2cccc3ccccc23)[C@@H](C)CN([C@@H](C)CO)C(=O)c2cc(NS(=O)(=O)c3ccc(Cl)cc3)ccc2O1 | inactive
75 | C[C@@H]1CN([C@H](C)CO)C(=O)c2cc(NC(=O)Nc3ccc(F)cc3)ccc2O[C@@H](C)CCCCO[C@H]1CN(C)S(=O)(=O)c1cccs1 | inactive
76 | CS(=O)(=O)N(CC(=O)NCc1ccccc1)C1CCCCC1 | inactive
77 | O=C(CN1CCN(c2ccccn2)CC1)NCCc1ccccc1 | inactive
78 | CSc1cc(-c2ccc(Cl)cc2)c(C(=O)NC(C)C)s1 | inactive
